Only some compounds are listed: those with a hit (about 2.9% of all), similar ones and a draw of the others.
ZTA DNA inh: counter-screen for EBNA-1 inhibitors: inhibitors of Epstein-Barr virus ZTA; ZTA-DNA binding, fluorescence polarization; inhibition, % at 11 µM; 320,000 compounds, 0.15% hits; in the data active means inhibition above about 33%
Target sequence (P03206 whole entry, looked up): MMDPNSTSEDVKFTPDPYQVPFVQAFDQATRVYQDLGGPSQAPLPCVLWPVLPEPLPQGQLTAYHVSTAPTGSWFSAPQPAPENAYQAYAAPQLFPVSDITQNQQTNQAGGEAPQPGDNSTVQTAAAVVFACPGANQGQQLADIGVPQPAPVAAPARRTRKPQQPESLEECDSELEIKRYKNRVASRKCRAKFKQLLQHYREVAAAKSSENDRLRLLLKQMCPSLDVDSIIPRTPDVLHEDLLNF
PAFAH1B3 FP inh: PAFAH1B3 enzyme inhibitors, primary screen, biochemical, fluorescence polarization, human; Platelet-activating factor acetylhydrolase IB subunit alpha1 (Homo sapiens), Q15102; recombinant PAFAH1B3, FP-rhodamine probe; inhibition, % at 3.39 µM; 340,000 compounds, 0.28% hits; AID 492972, 2010;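 active means inhibition above the screen-wide average of all tested compounds plus 3 SD, cut at about 25% in these data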;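 further: 0% = enzyme with DMSO only and 100% = wells lacking PAFAH1B3 protein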
PAFAH1B2 FP inh: PAFAH1B2 enzyme inhibitors, primary screen, biochemical, fluorescence polarization, human; recombinant PAFAH1B2, FP-rhodamine activity probe; inhibition, % at 3.39 µM; 340,000 compounds, 1.2% hits;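 active means inhibition above the mean of all tested compounds plus 3 SD, cut at about 24% in these data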;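 further: 0% = enzyme with DMSO and 100% = wells lacking PAFAH1B2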
Target sequence (P68402 whole entry, looked up): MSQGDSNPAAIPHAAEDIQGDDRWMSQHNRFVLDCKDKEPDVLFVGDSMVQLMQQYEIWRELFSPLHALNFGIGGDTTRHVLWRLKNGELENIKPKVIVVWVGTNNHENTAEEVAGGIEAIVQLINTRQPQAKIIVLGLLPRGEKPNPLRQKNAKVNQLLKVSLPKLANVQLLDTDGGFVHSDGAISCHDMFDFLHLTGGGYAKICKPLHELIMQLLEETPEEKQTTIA
EBNA-1 inh: EBNA-1 DNA-binding inhibitors, primary screen, biochemical, fluorescence polarization. 300,000 compounds, 0.34% hits. AID 1950, 2009. inhibition, % at 14.8 µM; in the data active means inhibition above about 28%
rCAG RNA binder: binders of r(CAG) RNA repeats, primary screen, biochemical, fluorescence | r(CAG) RNA repeat, TO-PRO-1 dye displacement fluorescence | inhibition, % at 3 µM | 370,000 compounds, 1.3% hits;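 active means inhibition above the plate cutoff, the mean of all test compounds on that plate plus 3 SD, cut at about 35% in these data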;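 further: 0% = DMSO alone and 100% = 100 µM mitoxantrone as full dye displacement; higher means more dye released from RNA so lower well fluorescence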
PAFAH2 FP inh: PAFAH2 enzyme inhibitors, primary screen, biochemical, fluorescence polarization, human; Platelet-activating factor acetylhydrolase 2, cytoplasmic (Homo sapiens), Q99487; recombinant PAFAH2, FP-rhodamine activity probe; inhibition, % at 3.39 µM; 340,000 compounds, 0.99% hits; AID 492956, 2010;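 active means inhibition above the mean over all tested compounds plus 3 SD, cut at about 30% in these data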;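 further: inhibitors block probe labeling of enzyme so polarization drops; 0% = enzyme with DMSO and 100% = wells lacking PAFAH2 protein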
PAFAH1B3 conf FP: PAFAH1B3 enzyme inhibitors, confirmation, biochemical, fluorescence polarization, human. shares compounds with PAFAH1B3 FP inh. recombinant PAFAH1B3, FP-Rh activity-based probe. inhibition, % at 3.39 µM. 390 compounds, 30% hits. AID 493032, 2011;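 active means average inhibition over triplicate runs above the hit cutoff set in the earlier primary screen, cut at about 25% in these data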;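 further: 0% = enzyme with DMSO and 100% = wells lacking PAFAH1B3 protein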
Starred values were filed as active, the others as inactive; · = no result given; ! = a repeat was not active.

SMILES	ZTA DNA inh	PAFAH1B3 FP inh	PAFAH1B2 FP inh	EBNA-1 inh	rCAG RNA binder	PAFAH2 FP inh	PAFAH1B3 conf FP
O=C(COc1ccc(Br)cc1CNCCCN1CCOCC1)Nc1ccccc1	-3	8	0	-7	-5	8	·
O=c1oc2cc(O)ccc2cc1-c1nc2c(s1)CCc1ccccc1-2	-2	33*	14	5	-46	11	17
CCOC(=O)c1sc(NC(=O)Nc2ccccc2)cc1C	13	27*	13	7	19	-19	18
COc1cc(-c2nc3c4ccccc4nc(=S)n3[nH]2)cc(OC)c1OC	-2	30*	5	0	6	-2	25
CCN(CC)c1ccc(NC2=C(Cl)C(=O)c3ccccc3C2=O)cc1	2	26*	6	6	·	28	36*
CC(C)CCN(CCC(C)C)C/C(O)=C(\C#N)c1nc(-c2ccccc2)cs1	3	-6	4	10	5	6	·
CCc1nnc(N/N=C/c2cc(Br)c(O)cc2O)n1N	-19	26*	9	-4	2	6	19
COc1cc(/C=C/C(=O)CC(=O)/C=C/c2ccc(O)c(OC)c2)ccc1O	23	26*	12	7	27	-21	10
Nn1c(SCC(=O)Nc2nc3ccccc3s2)nncc1=O	15	1	2	-2	4	9	·
O=c1c(O[C@@H]2O[C@H](CO)C(O)C2O)c(-c2ccc(O)c(O)c2)oc2cc(O)cc(O)c12 (stereo partly drawn)	·	26*	11	·	·	-16	25
O=C(O)CC/C(=C\c1cc([N+](=O)[O-])ccc1Cl)c1nc2ccccc2s1	9	10	0	1	25	12	·
Cc1ccc(C(=O)NCC(=O)OCn2nnc3ccccc3c2=O)cc1	1	8	6	·	-1	8	·
COc1ccc(CN2CCC(CNC(=O)NCc3ccccc3)CC2)cc1	·	·	·	·	3	·	·
CCCC[C@@H]1C(=O)N2N=Cc3ccccc3[C@H]2N2N=Cc3ccccc3[C@@H]12	·	·	·	·	-2	·	·
Cc1cc(C(=O)OCC(=O)N2c3ccccc3CC2C)c(C)o1 (stereo not drawn)	-5	10	2	3	5	0	·
Cn1ccc(C(=O)NC(=S)Nc2ccc([N+](=O)[O-])cc2O)n1	·	9	6	·	14	1	·
N#CCSc1nnc(COc2cccc3ccccc23)n1-c1cccc(Cl)c1	-2	6	2	3	-1	-8	·
Cc1cc(Cl)ccc1OC(C)C(=O)N1CCCN(C(=O)C(C)Oc2ccc(Cl)cc2C)CC1 (stereo not drawn)	1	8	0	0	1	-1	·
COC(=O)c1c[nH]c2c1-c1cc(C(=O)OCc3ccccc3)n(S(=O)(=O)c3ccc(C)cc3)c1C(=O)C2=O	·	38*	9	·	6	9	8
O=C(NCc1ccccc1Cl)c1ccccc1CCc1ccccc1	-12	7	2	-1	-5	-2	·
Cc1cc(NC2=CC(=O)C(=O)c3ccccc32)no1	·	33*	11	·	3	20	34*
COC(=O)[C@H]1C[C@@]2(N3CCCC3)c3ccccc3N(C(=O)OC(C)(C)C)[C@H]2N1C(=O)OC(C)(C)C	·	·	·	·	-1	·	·
O=c1[nH]c(Nc2ccccc2)cc2ccccc12	32	31*	8	-13	-1	2	18
O=Nc1c(O)c2ccccc2c2ccccc12	-6	94*	11	-3	16	12	66*
O=[N+]([O-])c1cc(Br)c(Nc2ccccc2)c([N+](=O)[O-])c1	11	36*	5	8	1	21	29*
SMILES	ZTA DNA inh	PAFAH1B3 FP inh	PAFAH1B2 FP inh	EBNA-1 inh	rCAG RNA binder	PAFAH2 FP inh	PAFAH1B3 conf FP
CC1(C)C(=O)OC(c2cccn2-c2ccc([N+](=O)[O-])cc2)C2(CCCCC2)C1=O (stereo not drawn)	7	48*	1	3	6	-2	5
COc1ccc(NC(=O)c2cccc(N3C(=O)c4ccc(C(=O)Nc5ccc(OC)c(O)c5)cc4C3=O)c2)cc1O	-8	26*	12	1	29	-5	17
CCCOc1cc2c(C#N)c(N3CCCC3)nc(N)c2c(N)n1	-4	28*	10	-18	26	15	15
COC(=O)CCc1c(C)c(C(=O)c2cc(F)c(F)c(F)c2F)c2ccccn12	7	29*	5	-1	-3	12	7
N#CCC[C@@H]1CC[C@]2(CCCN(S(=O)(=O)C3CCCCC3)C2)O1	·	·	·	·	3	·	·
NC1=C(Br)C(=O)c2ncccc2C1=O	·	58*	16	·	2	25	41*
O=S(=O)(Nc1nc2ccccc2nc1NCCO)c1cccc(Cl)c1	-7	26*	9	0	29	4	10
CS(=O)(=O)c1ccc2nc(NC(=O)CCS(=O)(=O)c3ccccc3)sc2c1	11	12	7	6	1	1	·
COc1cccc(/C=N/NC(=O)c2ccc([N+](=O)[O-])cc2Cl)c1O	0	27*	3	3	8	10	15
O=S(=O)(/N=C(/NNS(=O)(=O)c1ccccc1)c1ccccc1)c1ccccc1	6	3	22	1	8	1	·
C[C@H]1CN([C@@H](C)CO)C(=O)c2cccc(NC(=O)Nc3ccc(C(F)(F)F)cc3)c2O[C@H]1CN(C)C	·	10	3	·	-6	-13	·
O=S1(=O)c2c(cccc2N2CCSCC2)Oc2ccccc2CN1Cc1cn(Cc2cccc(F)c2)nn1	·	·	·	·	4	·	·
CCOC(=O)C1=C(C)N(CCCCCC(=O)O)C(=O)NC1c1cccc([N+](=O)[O-])c1 (stereo not drawn)	-13	3	7	7	5	0	·
COC(=O)C1CCCN(C(=O)C2CCN(S(=O)(=O)c3ccc([N+](=O)[O-])cc3)CC2)C1 (stereo not drawn)	·	·	·	·	3	·	·
O=C(Nc1ccnc(=O)[nH]1)c1sc2ccccc2c1Cl	9	10	5	1	0	7	·
COc1cc(OC)c(C(=O)Nc2ccc(S(=O)(=O)N3CCCCC3)cc2)cc1OC	-1	30*	6	3	1	5	25
COc1ccc(/C=C2\C(=O)NC(=O)c3ccccc32)cc1OC	·	40*	2	·	2	1	16
COCCNC(=O)c1ccc2ccccc2n1	-7	9	7	-6	1	-4	·
C[C@@H]1O[C@@H](Oc2c(-c3ccc(O)c(O)c3)oc3cc(O)cc(O)c3c2=O)[C@H](O)[C@H](O)[C@H]1O	·	27*!	-4	·	4	-11	17
O=C(COC(=O)/C=C/c1cccc(Br)c1)NC1CCCCC1	-16	-2	1	·	-1	23	·
CCOc1ccc(-c2csc(/C(C#N)=C\c3ccc(O)c([N+](=O)[O-])c3)n2)cc1	0	35*	14	-1	2	19	22
COc1ccccc1NC(=O)c1cc(S(=O)(=O)N2CCC3(CC2)OCCO3)ccc1F	-4	6	10	0	·	5	·
CN(CCc1ccccn1)C(=O)c1ccc2c(c1)ncn2C1CCCCC1	·	·	·	·	-2	·	·
CCNCC(=O)N1c2ccccc2CCc2ccc(NC(=O)OC(C)C)cc21	6	31*	0	-2	-3	-1	7
COc1ccc(NC(=O)N(C)C[C@H]2Oc3c(NC(=O)NC(C)C)cccc3C(=O)N([C@H](C)CO)C[C@@H]2C)cc1	·	2	2	·	-4	12	·
COc1ccccc1CCn1cnc(-c2ccc(F)cc2)c1CC(C)C	·	·	·	·	-1	·	·
